Results filed as inconclusive are left out. Entries that show only a call come without a potency. Values without a mark were called inactive. Activity calls are given as the source filed them. The call rests on the fitted dose curve; in most records, active means well fitted cell-killing curve with a large enough effect in the repeat runs; inconclusive means weak or mixed curves, or effect the other way; inactive means flat fitted curve, though single readings scatter.

This assay is described as follows: qHTS assay to identify small molecule agonists of the estrogen receptor beta (ER-beta) signaling pathway - cell viability counter screen (AID 1259380). Further: nearly all actives have a fitted effect of over 30% in size. The conditions noted are these: ER-beta-bla HEK293T viability, CellTiter-Glo luminescence, 16 h; series mostly up to 92.4 µM; activity change, negative = cytotoxicity: at the top concentration. From the text:
National Center for Advancing Translational Sciences [NCATS]
NIH Chemical Genomics Center [NCGC]
U.S. Environmental Protection Agency [EPA]
National Institutes of Environmental Health Sciences [NIEHS]
National Toxicology Program [NTP]
U.S. Food and Drug Administration [FDA]
Estrogen receptor (ER), a nuclear hormone receptor, plays an important role in development, metabolic homeostasis and reproduction. Two subtypes of ER, ER-alpha and ER-beta, have similar expression patterns with some uniqueness in both types. Endocrine disrupting chemicals (EDCs) and their interactions with steroid hormone receptors like ER causes disruption of normal endocrine function. To identify the compounds that activate ER signaling, an ER beta-UAS-bla GripTite cell line (Life Technologies, Madison, WI, USA) containing a beta-lactamase reporter gene under the control of an UAS response element was used to screen Tox21 10K compound library. The cytotoxicity of the Tox21 compound library against the ER-beta-bla cell line was tested in parallel by measuring the cell viability using CellTiter-Glo assay in the same wells.
Tox21 Assay Protocol Summary:
ER-beta-UAS-bla HEK293T cells were dispensed at 2,000 cells/5 uL of assay medium containing 2% charcoal stripped FBS per well into black wall/clear-bottom 1536-well plates using a Multidrop Combi (ThermoFisher Scientific, Waltham, MA) dispenser. After the assay plates were incubated at a 37C and 5% CO2 for 6 hr, 23 nL of compounds dissolved in DMSO, positive controls or DMSO only was transferred to the assay plate by a Pintool station (Kalypsys, San Diego, CA). The plates were incubated at 37C and 5% CO2 for 16 hr. Then 1 uL of LiveBLAzerTM B/G FRET substrate was added using a BioRAPTR FRD (Flying Reagent Dispenser, Aurora Discovery, San Diego, CA) and then the plates were incubated at room temperature for 2 hours, and fluorescence intensity was measured by an Envision plate reader (PerkinElmer, Shelton, CT). For cell viability readout that measures cytotoxicity, 4 uL/well of CellTiter-Glo reagent was added into the assay plates using a FRD. After 30 min incubation at room temperature, the luminescence intensity in the plates was measured using a ViewLux (PerkinElmer) plate reader.
Turning to `N#Cc1ccccc1`, the Potency result was “inactive”.

In the case of `CC(CCl)OP(=O)(OC(C)CCl)OC(C)CCl` (stereo not given), the Potency result was “inactive”.

Turning to `OCc1cccc(Oc2ccccc2)c1`, the Potency result was “inactive”.

For `CCCCCCCCCCCCCCCCO`, the “activity change, negative = cytotoxicity” value is 6.32% [at 42.5 µM].

As to `Clc1ccccn1`, the Potency entry is “inactive”.

With `CC(=O)CCC=C(C)C`, the Potency result was “inactive”.

Take `CN(C)c1ccc(Cc2ccc(N(C)C)cc2)cc1`: the “activity change, negative = cytotoxicity” value is -0.742%.

As for `C=C(C)C(=O)OCC(C)C`, the Potency result was “inactive”.

Take `O=C(O)c1ccc(S(=O)(=O)N(Cl)Cl)cc1`: the Potency entry was “inactive”.

For `COC(=O)c1cccnc1`, the Potency entry is “inactive”.

In the case of `O=[N+]([O-])c1ccc2nc[nH]c2c1`, the Potency entry is “inactive”.

`CCNc1ccccc1`: the Potency result is “inactive”.

Turning to `C=CC(C)CCCC(C)(C)O` (stereo not given), the Potency entry was “inactive”.

On to `C=CCCCCCCCCC(=O)O`, for which the “activity change, negative = cytotoxicity” value was -3.62% [at 42.5 µM].

Turning to `CN1C(=O)CC[C@H]1c1cccnc1`, the Potency entry is “inactive”.

As for `COc1ccc(C)cc1N`, the Potency entry was “inactive”.

As for `CCO[Si](CCC#N)(OCC)OCC`, the Potency result is “inactive”.

Regarding `CCCCCCCCCCCC(=O)OC`, the Potency entry was “inactive”.

For `CC(=O)OCc1ccccc1`, the Potency entry is “inactive”.

For the compound `CCCCCCCO`, the Potency entry is “inactive”.

On to `C=C(C)[C@H]1CC=C(C)C(=O)C1`, for which the Potency entry was “inactive”.

As to `O=C(OCC1CCC2OC2C1)C1CCC2OC2C1` (stereo not given), the Potency result was “inactive”.

With `CSc1ccc(Cl)cc1`, the Potency result is “inactive”.

As to `CC(O)CC(C)(C)O` (stereo not given), the Potency entry was “inactive”.

As for `Brc1ccc(Br)c(Br)c1`, the Potency entry is “inactive”.

For `c1ccc(Oc2ccccc2)cc1`, the Potency entry is “inactive”.

For `CC(=O)OCc1ccco1`, the Potency result was “inactive”.

`NCCN1CCNCC1`: the Potency entry was “inactive”.

In the case of `COc1ccc(CCC(C)=O)cc1`, the Potency entry is “inactive”.

Take `CC(C)OP(=O)(CP(=O)(OC(C)C)OC(C)C)OC(C)C`: the Potency result is “inactive”.

For `CCOC(=O)c1ccc(N)cc1`, the Potency result was “inactive”.

`C=CC[N+](C)(C)CC=C`: the Potency result is “inactive”.

In the case of `CCCCC(C=O)CC` (stereo not given), the Potency entry is “inactive”.

`O=C(O)/C=C/C(=O)O`: the Potency result is “inactive”.

Regarding `NCCCCCCN`, the Potency entry is “inactive”.

On to `Cc1ccc(C(C)C)c(O)c1`, for which the “activity change, negative = cytotoxicity” value was 5.77% [at 42.5 µM].

With `Cc1ccc([N+](=O)[O-])cc1S(=O)(=O)O`, the Potency entry is “inactive”.

As for `CCCCCC(=O)O`, the Potency result was “inactive”.

Consider `CCCCCCO`, for which the Potency entry is “inactive”.

Consider `CC1(C)S[C@@H]2[C@H](NC(=O)COc3ccccc3)C(=O)N2[C@H]1C(=O)O`, for which the Potency result is “inactive”.
